According to paper PMC11062922 (Nature Chemical Biology, 2023):
Like-named read-outs stand apart in the source and are kept apart here.

How the values were obtained:
Parameters in all cases: species or system human, MV4-11 + K-562 + COLO205 + SK-N-BE2 + OVCAR-8
CSNK1A1 = conditions: read-out: apparent Kd, n = 1
CSNK1D = conditions: read-out: apparent Kd, n = 1
CSNK1E = conditions: read-out: apparent Kd, n = 1
DDR1 = conditions: read-out: apparent Kd; compound concentrations: 100 nM and 1000 nM (sheet 'Samples'), CATDS: 5.0291994189884899E-2; n = 1
DDR2 = conditions: read-out: apparent Kd; compound concentrations: 100 nM and 1000 nM (sheet 'Samples'), CATDS: 3.5910243594836001E-2; n = 1
GAK = conditions: read-out: apparent Kd; compound concentrations: 100 nM and 1000 nM (sheet 'Samples'), CATDS: 5.4860090777902201E-2; n = 1
MAPK10 = conditions: read-out: apparent Kd, compound concentrations: 100 nM and 1000 nM (sheet 'Samples'), n = 1
MAPK11 = conditions: read-out: apparent Kd, n = 1
MAPK14 = conditions: read-out: apparent Kd, n = 1
MAPK8 = conditions: read-out: apparent Kd; compound concentrations: 100 nM and 1000 nM (sheet 'Samples'), CATDS: 4.6835981276276903E-2; n = 1
MAPK9 = conditions: read-out: apparent Kd, n = 1
MAPKAPK2 = conditions: read-out: apparent Kd, compound concentrations: 100 nM and 1000 nM (sheet 'Samples'), n = 1
PIK3CA = conditions: read-out: apparent Kd; compound concentrations: 100 nM and 1000 nM (sheet 'Samples'), CATDS: 4.2523993136959801E-2; n = 1
PIK3CD = conditions: read-out: apparent Kd; compound concentrations: 100 nM and 1000 nM (sheet 'Samples'), CATDS: 5.28736711934766E-2; n = 1
PRKD2 = conditions: read-out: apparent Kd, compound concentrations: 100 nM and 1000 nM (sheet 'Samples'), n = 1
PRKD3 = conditions: read-out: apparent Kd, compound concentrations: 100 nM and 1000 nM (sheet 'Samples'), n = 1
RIPK2 = conditions: read-out: apparent Kd, compound concentrations: 100 nM and 1000 nM (sheet 'Samples'), n = 1
TNIK = conditions: read-out: apparent Kd; compound concentrations: 100 nM and 1000 nM (sheet 'Samples'), CATDS: 3.1361492555590703E-2; n = 1
NLK = conditions: read-out: apparent Kd, n = 1
PKN3 = conditions: read-out: apparent Kd; compound concentrations:100 nM and 1000 nM (sheet 'Samples'); n = 1
MYLK3 = conditions: read-out: apparent Kd; compound concentrations: 100 nM and 1000 nM (sheet 'Samples'), CATDS: 0.254967092830167; n = 1
PKN2 = conditions: read-out: apparent Kd; compound concentrations: 100 nM and 1000 nM (sheet 'Samples'), CATDS: 0.232185519076441; n = 1
TP53RK = conditions: read-out: apparent Kd; compound concentrations: 100 nM and 1000 nM (sheet 'Samples'), CATDS: 0.27535936863047; n = 1
[1] = compound concentrations:100 nM and 1000 nM (sheet 'Samples')

CCNc1nccc(-c2c(-c3ccc(F)cc3)ncn2C2CCN(C)CC2)n1 [SB-226605]
potency estimated from few doses (CSNK1A1; compound concentrations: 100 nM and 1000 nM (sheet 'Samples'), CATDS: 6.4218500177313606E-2): 54.1 nM
potency estimated from few doses (CSNK1D; compound concentrations: 100 nM and 1000 nM (sheet 'Samples'), CATDS: 0.15961937746466701): 6.16 nM
potency estimated from few doses (CSNK1E; compound concentrations: 100 nM and 1000 nM (sheet 'Samples'), CATDS: 8.6582359742075399E-2): 24.7 nM
potency estimated from few doses (DDR1): 116 nM
potency estimated from few doses (DDR2): 495 nM
potency estimated from few doses (GAK): 87 nM
potency estimated from few doses (MAPK10; CATDS: 6.8740436071955194E-2): 44.8 nM
potency estimated from few doses (MAPK11; compound concentrations: 100 nM and 1000 nM (sheet 'Samples'), CATDS: 3.4840518040238501E-2): 589 nM
potency estimated from few doses (MAPK14; compound concentrations: 100 nM and 1000 nM (sheet 'Samples'), CATDS: 0.16984831376033699): 5.38 nM
potency estimated from few doses (MAPK8): 150 nM
potency estimated from few doses (MAPK9; compound concentrations: 100 nM and 1000 nM (sheet 'Samples'), CATDS: 9.88487925087526E-2): 18 nM
potency estimated from few doses (MAPKAPK2; CATDS: 7.0385751931635404E-2): 42 nM
potency estimated from few doses (PIK3CA): 220 nM
potency estimated from few doses (PIK3CD): 98.1 nM
potency estimated from few doses (PRKD2; CATDS: 3.2417406243743098E-2): 939 nM
potency estimated from few doses (PRKD3; CATDS: 3.0540590804978299E-2): 1520 nM
potency estimated from few doses (RIPK2; CATDS: 3.5796504024636501E-2): 504 nM
potency estimated from few doses (TNIK): 1210 nM

Fc1ccc(-c2ncn(C3CCNCC3)c2-c2ccnc(Oc3ccccc3)n2)cc1 [SB-239272]
potency estimated from few doses (CSNK1A1; [1]): 1380 nM
potency estimated from few doses (CSNK1D; [1]): 88.7 nM
potency estimated from few doses (CSNK1E; [1]): 191 nM
potency estimated from few doses (MAPK11; [1]): 45.4 nM
potency estimated from few doses (MAPK14; [1]): 12.5 nM
potency estimated from few doses (MAPK9; [1]): 1110 nM
potency estimated from few doses (NLK; [1]): 1500 nM
potency estimated from few doses (PKN3): 2090 nM

C[C@H](O)CNc1cc(-c2[nH]c3cccnc3c2-c2ccc(F)cc2)ccn1.Cl [RO3206145-001]
potency estimated from few doses (CSNK1D; compound concentrations: 100 nM and 1000 nM (sheet 'Samples'), CATDS: 0.227277196740168): 36.6 nM
potency estimated from few doses (CSNK1E; compound concentrations: 100 nM and 1000 nM (sheet 'Samples'), CATDS: 0.13101963616975801): 99 nM
potency estimated from few doses (MAPK10; CATDS: 6.3561216633857096E-2): 1000 nM
potency estimated from few doses (MAPK11; compound concentrations: 100 nM and 1000 nM (sheet 'Samples'), CATDS: 0.18420027460355101): 51.5 nM
potency estimated from few doses (MAPK14; compound concentrations: 100 nM and 1000 nM (sheet 'Samples'), CATDS: 0.188780888737105): 49.4 nM
potency estimated from few doses (MAPK9; compound concentrations: 100 nM and 1000 nM (sheet 'Samples'), CATDS: 9.6618855435108605E-2): 211 nM
potency estimated from few doses (MAPKAPK2; CATDS: 0.128658474948743): 103 nM
potency estimated from few doses (NLK; compound concentrations: 100 nM and 1000 nM (sheet 'Samples'), CATDS: 5.8542673875263601E-2): 1550 nM
potency estimated from few doses (PRKD2; CATDS: 5.9855757256393E-2): 1370 nM
potency estimated from few doses (PRKD3; CATDS: 5.6713144719272697E-2): 1880 nM
potency estimated from few doses (RIPK2; CATDS: 7.7128877949965702E-2): 441 nM

Cc1ccc(-c2cc3c(NC(=O)C4CC4)ncnc3o2)cc1 [GW819230X]
potency estimated from few doses (CSNK1A1; compound concentrations: 100 nM and 1000 nM (sheet 'Samples'), CATDS: 0.241580521879566): 2130 nM
potency estimated from few doses (MYLK3): 1910 nM
potency estimated from few doses (PKN2): 2320 nM
potency estimated from few doses (TP53RK): 1650 nM
